Assay outcomes (PubChem)
Only some compounds are listed: those with a hit (about 11% of all), similar ones and a draw of the others.
AMA1-RON2 inh – qHTS for Inhibitors of AMA1-RON; Towards Development of Antimalarial Drug Lead: Primary Screen; Potency, µM (doses to about 58.2 µM), for the others: at the highest dose activity change, negative = inhibition, actives largely listed as inhibitors; actives 0.2% (n = 360,000); Plasmodium falciparum AMA1 (3D7) - RON2 peptide interaction; AlphaScreen AMA1-biotinylated RON2 peptide binding;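 also: 0% = vehicle wells and -100% = peptide control; nearly all actives have a fitted effect of over 45% in size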
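AMA1 (3D7) with his tag at 25 nM final met compounds first, then biotinylated RON2 peptide at 25 nM; detection used donor plus acceptor beads, 10 µg/mL apiece, read by AlphaScreen after 30 min at room temperature.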
AmpC no deterg – qHTS Inhibitors of AmpC Beta-Lactamase (assay without detergent); P00811; AmpC nitrocefin hydrolysis, absorbance 480 nm, 0.0001% Triton; Potency, µM (top dose mostly 57.1 µM), for inactives: top-dose activity change, negative = inhibition, hits mostly inhibitors; actives 0.52% (n = 330,000);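 also: plate controls were no compound for no effect and no enzyme for full effect; nearly all actives have a fitted effect of over 20% in size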
Target sequence (P00811 whole entry, looked up): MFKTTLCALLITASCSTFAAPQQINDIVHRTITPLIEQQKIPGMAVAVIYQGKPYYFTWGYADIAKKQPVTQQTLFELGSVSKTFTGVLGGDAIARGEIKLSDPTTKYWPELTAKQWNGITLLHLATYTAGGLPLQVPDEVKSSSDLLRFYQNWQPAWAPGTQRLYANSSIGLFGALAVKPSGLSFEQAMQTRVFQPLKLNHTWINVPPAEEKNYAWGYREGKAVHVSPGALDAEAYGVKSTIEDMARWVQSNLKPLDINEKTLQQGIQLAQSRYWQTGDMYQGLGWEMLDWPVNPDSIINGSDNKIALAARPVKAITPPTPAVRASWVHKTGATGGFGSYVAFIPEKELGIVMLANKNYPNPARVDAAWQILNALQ
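AmpC (5.3 nM in the dispensed reagent) in 20 mM phosphate pH 7.0 with 0.01% (detergent screen) or 0.0001% Triton X-100 was preincubated with compounds for 15 min at room temperature. Nitrocefin was then added from an 800 uM solution, and hydrolysis was followed at 480 nm.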
AmpC inh detg – qHTS Inhibitors of AmpC Beta-Lactamase (assay with detergent) | Potency, µM (series often up to 114 µM), inactives show at the top dose activity change, negative = inhibition, hits mostly inhibitors | P00811 | AID 485294, 2010 | AmpC hydrolysis of nitrocefin, absorbance 480 nm, 0.01% Triton | actives 0.041% (n = 370,000);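 also: 0% = no-compound wells and -100% = no-enzyme wells; nearly all actives have a fitted effect of over 25% in size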
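20 mM phosphate pH 7.0 + 0.01% (detergent screen) or 0.0001% Triton X-100; 5.3 nM AmpC reagent; cpd preinc 15 min RT; nitrocefin (800 uM stock) to start; A480 q20 s × 4 min; Activity was normalised to no-enzyme and no-compound control wells.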
Pf growth 96h – Primary qHTS for delayed death inhibitors of the malarial parasite plastid, 96 hour incubation; AID 504834, 2011; P. falciparum luciferase reporter growth, 96 h; Potency, µM (doses to about 28.7 µM), inactives show at the top dose activity change, negative = inhibition, actives largely listed as inhibitors; actives 6.9% (n = 320,000)
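Parasite growth measured via integrated firefly luciferase reporter in P. falciparum. Infected erythrocytes at 2% hematocrit, 0.05% parasitemia final were treated 96 hours at 37 C under 5% CO2, and luminescence was read.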
HCV inh – qHTS Assay for Inhibitors of Hepatitis C Virus (HCV); Huh7.5.1 HCVcc-Cre infection, luciferase reporter, 44 h; Potency, µM (doses to about 41.8 µM), for the others: at the top dose activity change, negative = inhibition, hits mostly inhibitors; actives 3.4% (n = 340,000); AID 651820, 2012
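Seed cells (1,000/well) for 4 h; treat with compound and infect with HCVcc-Cre, moi about 0.5. Incubate 44 h, then detect luciferase activity.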
Pf growth 48h – Primary qHTS for delayed death inhibitors of the malarial parasite plastid, 48 hour incubation. actives 5.9% (n = 310,000). P. falciparum luciferase growth in erythrocytes, 48 h. Potency, µM (highest dose often 28.7 µM), for the others: top-dose activity change, negative = inhibition, usual class: inhibitors
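Erythrocytes infected with P. falciparum carrying an integrated firefly luciferase reporter (2% hematocrit, 0.1% parasitemia final) were exposed to compounds in RPMI 1640 with 0.5% Albumax at 37 C, 5% CO2. Growth inhibition was scored as reduced luminescence.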
An asterisk follows results filed as active; ? = inconclusive; . = no result given; [ ] = another dose, or the depositor's remark. Calls follow the shape of the dose curve; as a rule, active = well fitted curve in the direction sought with a large enough effect; inconclusive = small, poorly fitted or top-dose-only effect, or another doubt; inactive = no such curve, though single readings can be large; an effect the other way counts as inactive or inconclusive. Unless noted, % is scaled to controls: 0 for no effect and ±100 for the full control effect; potency is read from the fitted curve at half-maximal effect.

SMILES	AMA1-RON2 inh	AmpC no deterg	AmpC inh detg	Pf growth 96h	HCV inh	Pf growth 48h
CCOc1ccc(NS(=O)(=O)c2ccc3[nH]cc(C(=O)N(C)C4CCCCC4)c(=O)c3c2)cc1	.	.	6.2%	.	.	.
CCOC(=O)C(=O)NCC(c1cccs1)S(=O)(=O)c1ccc(F)cc1 (stereo not drawn)	12.7%	0.6%	-3.5%	11.7µM*	0.3%	?
COC(=O)C1=C(c2cc3ccccc3s2)C[C@@H]2CC[C@H]1N2C(=O)NCc1ccc(C(F)(F)F)cc1	-4.1%	.	.	.	11.2µM*	.
C=CCOC(=O)C1=C(C)OC(N)=C(C(=O)OCC)C12C(=O)N(CC(N)=O)c1ccccc12 (stereo not drawn)	-2.7%	58.3%	-12.7%	13.1µM*	1.4%	-0.9%
CCOc1ccc(NC(=O)c2c(NC(=O)c3ccco3)sc3c2CCC(C(C)(C)C)C3)cc1 (stereo not drawn)	.	.	5.0%	.	.	.
CC(=O)Nc1ccc(NC(=O)c2cc([N+](=O)[O-])cc([N+](=O)[O-])c2)cc1	-3.0%	-16.4%	1.9%	34.0%	-0.8%	-99.8%
CCN(CC)CCOC(=O)C(C)(c1ccccc1)c1ccccc1	.	.	.	10.7µM*	.	?
Cc1ccc(CNC(=O)CSc2nnc(C)c3c(C)n(-c4ccccc4)nc23)cc1	.	.	1.4%	.	.	.
Cc1nn(C)c(Oc2ccc(Cl)cc2)c1C(=O)Nc1ccc(F)cc1F	-7.7%	-3.6%	-0.2%	?	10µM*	8.0%
CCOC(=O)c1ccc(NC(=O)CCc2nc(-c3ccccc3)no2)cc1	6.1%	0.0%	?	13.1µM*	?	0.0%
CSc1nc(Sc2ccc(Cl)cc2)c2ccccc2n1	24.2%	-13.2%	-2.6%	4.65µM*	-11.2%	2.62µM*
N/C(=N\OC(=O)c1cccc(Br)c1)c1ccc(Br)cc1	7.2%	-30.1%	0.7%	1.85µM*	13.4%	48.0%
COC(=O)C1=C(c2cc3ccccc3s2)C[C@@H]2CC[C@H]1N2C(=O)NCC1CC1	1.1%	.	.	.	?	.
COc1ccc(C2c3[nH]c4ccccc4c3CCN2Cc2ccoc2)c(F)c1 (stereo not drawn)	-29.6%	-36.0%	8.7%	?	-22.3%	?
CCOc1ccc(NS(=O)(=O)c2ccc(NC(=S)NC(=O)CC(C)C)cc2)cc1	-4.4%	-25.2%	-12.3%	?	11.2µM*	.
Cc1nc(N2CCN(Cc3ccccc3)CC2)[nH]c(=O)c1C	-12.6%	0.1%	-7.6%	2.62µM*	2.6%	18.8%
Cc1ccc(NC(=O)CSc2c3c(nc4ccccc24)CCCC3)cc1F	.	.	-6.3%	.	.	.
CN(C)S(=O)(=O)c1ccc(NC(=O)/C=C/c2ccccc2Cl)cc1	-26.3%	-33.9%	-6.5%	?	8.91µM*	?
CCN(CC(=O)Nc1ccc(NC(C)=O)cc1)C(=O)/C=C/c1cn(Cc2ccccc2)nc1-c1cccnc1	-7.2%	43.8%	?	10.4µM*	-4.3%	?
COc1ccc(C(=O)C(CN2CCOCC2)c2ccccc2)cc1 (stereo not drawn)	-3.6%	2.3%	?	?	?	.
O=C(c1ccc2c(c1)OCO2)C1CCCN(Cc2ccc(OC(F)F)cc2)C1 (stereo not drawn)	-5.1%	0.4%	-2.7%	10.4µM*	12.6µM*	24.7%
Cc1ccc(S(=O)(=O)NCCSc2nnnn2-c2ccc(C(N)=O)cc2)cc1	1.1%	10µM*	?	?	-1.2%	?
COc1cccc(NC(=O)N2CCCC(C(=O)Nc3ccccc3OC)C2)c1 (stereo not drawn)	-1.4%	-13.5%	?	-10.5%	-9.8%	-21.9%
COc1ccc(Cl)cc1NC(=O)c1cc(-c2ccccc2O)n[nH]1	38.4%	?	-22.0%	10.4µM*	?	10.4µM*
O=C(Nc1cc(Cl)ccc1Oc1ccccc1)c1ccccc1F	30.4%	-26.0%	-12.2%	-2.9%	-27.7%	?
SMILES	AMA1-RON2 inh	AmpC no deterg	AmpC inh detg	Pf growth 96h	HCV inh	Pf growth 48h
CCOc1cc(/C=C(\C#N)c2nc3ccccc3[nH]2)ccc1OC(C)C(=O)O (stereo not drawn)	27.7%	-30.4%	-4.9%	16.5%	2.5%	-22.5%
CN(C)CCN(CC1CCCN(Cc2ccccc2F)C1)C(=O)c1ccc(Cl)cc1 (stereo not drawn)	-3.8%	82.4%	?	13.1µM*	?	?
N#CC1=C(N)n2c(s/c(=C\c3cccs3)c2=O)=C(C#N)C1c1cccs1 (stereo not drawn)	-4.2%	-36.3%	-5.9%	-11.3%	0.501µM*	30.7%
COc1ccc(CCC(=O)NC2CC(=O)N(c3ccc(C)c(C)c3)C2)cc1 (stereo not drawn)	.	.	3.8%	.	.	.
Nc1nnc(SCC(=O)OCC(=O)NC2CCCCC2)s1	-16.9%	-23.1%	6.9%	15.1%	20.9%	-18.9%
COc1ccc(C(=O)Nc2ccc3c(c2)CCCN3S(=O)(=O)c2ccc(C)cc2)c(OC)c1	.	.	13.0%	.	.	.
Cc1ccc(N2CCn3c2nc2c3c(=O)n(C/C=C/c3ccccc3)c(=O)n2C)cc1C	.	.	-0.6%	.	.	.
CCCCN(CC)CCCNC(=O)C1CCCN(c2ncnc3c2nc2n3CCCCC2)C1 (stereo not drawn)	.	.	0.8%	.	.	.
O=C1C(Nc2ccccc2)=C(NS(=O)(=O)c2ccccc2)C(=O)c2ccccc21	-3.5%	19.0%[2.29 µM]	?	4.15µM*	18.7%	10.4µM*
COc1ccc(C(=O)C=CNNC(=O)c2ccc(Cl)cc2)cc1	101.4%	-45.1%	-0.1%	3.5%	11.2µM*	?
Cn1c(C(=O)N2CCN(Cc3ccc4c(c3)OCO4)CC2)cc2c(=O)n(C)c3ccccc3c21	-13.7%	47.5%	?	1.85µM*	-24.5%	.
O=C(COc1cccc(NC(=O)c2cccc([N+](=O)[O-])c2)c1)c1ccc(Br)cc1	-14.9%	-38.5%	3.6%	68.7%	14.1µM*	109.4%
O=C(N/N=C1/CN2CCC1CC2)c1cc2ccccc2cc1O	49.5%	34.0%	2.3%	31.6%	4.0%	13.1µM*
COc1ccc(C(c2nnnn2Cc2cccs2)N2CCN(c3ccc(F)cc3)CC2)cc1OC (stereo not drawn)	-5.0%	92.6%	-0.4%	13.1µM*	-20.5%	5.86µM*
COc1ccccc1CNC(=O)C(NC(=O)c1ccccc1)C(C)C (stereo not drawn)	25.5%	-31.6%	3.9%	-4.6%	10.0%	13.1µM*
CCn1cc(C(=O)NCc2ccccc2OC)c(=O)c2cc(S(=O)(=O)N3CCCCC3)ccc21	.	.	-2.0%	.	.	.
